These results are taken from ChEMBL document CHEMBL4513216, “Probing the Open Global Health Chemical Diversity Library for Multistage-Active Starting Points for Next-Generation Antimalarials” (ACS Infect Dis, 2020).

The structures appear in SMILES notation. About 8,600 (12%) of roughly 69,000 compounds showed an effect of 50% or more. This excerpt belongs to a sample that is enriched for strong results.

The subject of the test is Plasmodium berghei. The test can be described thus: Screen against P. berghei liver stage (PbLuc), transformed with Luciferase, at 10uM. Format: functional, HepG2. The settings on record: tested at 10 uM.
Consider `O=C(c1ccc(C2CCCO2)s1)N1Cc2ccccc2C1` (stereo not given), for which the INHIBITION was determined as -44.8%. For `CN(C)C(=O)CNC(=O)Nc1cccc(Cl)c1SC(F)F` the value was 23.2%; for `COCCCN(CCOC)C(=O)Nc1ccc(C)cc1C`, 7.9%; for `c1cncc(-c2noc(CN3CCn4c(nnc4C4CC4)C3)n2)c1`, 15.66%. For `Cc1nc(N2CCCC2)ncc1-c1cc(O)nc(N2CCCCC2)n1`, the INHIBITION was 36.6%. In the case of `COc1ccc(CN2CCOC3(CCCN(c4cnccn4)C3)C2)cc1` (stereo not given), the INHIBITION is reported as 44.2%. On to `COc1ccc(CNc2cnn(CC(F)F)c2)cc1`, for which the INHIBITION turned out to be 64.9%. On to `CCCc1ccc(S(=O)(=O)Nc2ccc(=O)n(C)c2)cc1`, for which the INHIBITION is on record as 81.1%. With `CN1CC(=O)N(c2cnn(C)c2)CC12CCN(C(=O)c1ccsc1)C2` (stereo not given), the INHIBITION came out at 51.7%. Regarding `CC(=O)N1Cc2ccccc2CC1C(=O)Nc1ccc(C)cn1` (stereo not given), the INHIBITION was 32.7%. As to `Cc1cc(C(=O)NCC2CCC3(CC2)OCCO3)[nH]n1`, the INHIBITION was found to be 41.4%. Turning to `CC(=O)N1CCC(Cc2cccc(-c3c(C)noc3C)n2)C1` (stereo not given), the INHIBITION was 8.53%. Consider `Cc1nccn1-c1cccc(C2CCCN(C3CCCCC3)C2)n1` (stereo not given), for which the INHIBITION is 11.4%. In the case of `CCCNC(=O)CCNc1cncc(-n2nc(C)cc2C)n1`, the INHIBITION came out at -2.03%.

For the molecule `CC(=O)N1CCCC2(CCN(Cc3ccc(Cl)c(F)c3)C2)C1` (stereo not given), the INHIBITION was determined as 13.7%. As for `Cc1cc(C)n(CC(C)Nc2ncnc3c2CCNC3)n1` (stereo not given), the INHIBITION is 29.4%. For `CCCS(=O)(=O)N1CCC2(CN(c3cnn(C)c3)C(=O)CN2C)C1` (stereo not given) the value was 21.6%; for `Cc1cc(CN(C)Cc2csc(-c3ccc(C(C)C)cc3)n2)no1`, 83.4%; for `CC(O)CNc1c(NCc2ccco2)c(=O)c1=O` (stereo not given), 18.2%. The same measure for `OCCN(Cc1nc(-c2ccc3c(c2)OCO3)no1)Cc1cccs1`: 17.6%; for `Cn1cc(N2CCC3(CCN(Cc4nccs4)C3)C2=O)cn1` (stereo not given): 26.2%; for `Cc1ccsc1CN1CCC2(CC1)CC(OCc1cccnc1)CO2` (stereo not given): 26%.

`CC(C)NC(=O)CN1CCCNCC1`: the INHIBITION came to 3.77%. As to `Cc1cccc(NCc2nc(C)ccc2O)c1`, the INHIBITION was 24.8%. For `CS(=O)(=O)NCc1cnc2n1CCN(Cc1ccccn1)CC2` the value was 41.2%; for `O=C(CN1CCN(CC2CCOc3ccccc3C2)CC1)N1CCCC1` (stereo not given), 16.1%.

With `O=C(Cc1ccc(-n2cnnn2)cc1)Nc1cnn(CC(F)F)c1`, the INHIBITION is on record as 42.6%.

Take `COCCNC(=O)N1CCN(C(=O)Cc2ccccc2F)CC1`: the INHIBITION amounted to -63.6%.

As for `Cc1cc2nc(C(C)C)cc(N(C)CC3CCN(C(C)C)C3)n2n1` (stereo not given), the INHIBITION came to 27.6%.

Regarding `CCN1CCc2c(cccc2NC(=O)CN(C)C2CCSC2)C1` (stereo not given), the INHIBITION was 34.1%. In the case of `COc1cccc(CN2CC(O)CN(C(=O)C(C)(C)C)CC2=O)c1OC` (stereo not given), the INHIBITION was 58.5%. On to `COC1CCN(C(=O)Nc2ccccc2)CC(=O)N(C)c2ccccc21` (stereo not given), for which the INHIBITION is 55.5%. For the molecule `Cc1nn(C)c(C)c1C1CCCN1Cc1nc2ccccc2n1C` (stereo not given), the INHIBITION is on record as -55.4%.

For the molecule `CN(CC1Cc2ccccc2CN1C)C(=O)CSc1ccccn1` (stereo not given), the INHIBITION was -4.91%.

In the case of `O=C(NCC1Cn2nnc(-c3cccc(F)c3)c2CO1)c1ccc[nH]1` (stereo not given), the INHIBITION was determined as 9.63%. `O=C(O)c1ccc(Cc2cccc(F)c2)nc1`: the INHIBITION is listed as 3.48%. Take `CN(Cc1ccc(-n2cccn2)cc1)c1nc(N)nc2c1CCNCC2`: the INHIBITION is reported as 45%. The same measure for `Cc1nc(N2CCC(C)CC2)ncc1-c1cc(O)nc(N2CCCC2)n1`: 53.2%; for `Cc1ccn(CCNC(=O)C2(C)CC(c3ccccc3)=NO2)n1` (stereo not given): -3.94%; for `CN1CCC(Cc2cc(Nc3ccccn3)ncn2)CC1`: -14.1%.

As for `O=C(CN1CCOC(Cn2cccn2)C1)NCCc1cccs1` (stereo not given), the INHIBITION was 6.49%.

Regarding `CC(=O)N1CCc2nc(N3CCCC3)nc(C)c2C1`, the INHIBITION is 34.6%. The same measure for `CCc1c(C)nc2ccccc2c1N1CCC(C(=O)NC)CC1`: 52.2%. In the case of `CN(C)[C@@H]1CCN(C(=O)CC2CC2)[C@H]1Cc1cnn(C)c1`, the INHIBITION turned out to be 4.27%. As for `O=C1CSC(c2ccc(Cl)cc2Cl)c2c(n(C3CCOCC3)[nH]c2=O)N1` (stereo not given), the INHIBITION was 54.5%. For `CC(C)CN1CCC2(CC(C(=O)NCc3cccnc3)=NO2)C1` (stereo not given) the value was -11.6%; for `Cc1cc(C(=O)NC2CCN(c3ncccc3C#N)CC2)no1`, 5.23%. `CCn1cc(CN2C[C@@H]3CCCN3C[C@@H]2CCSC)c(C)n1`: the INHIBITION is reported as 46.1%. For `CS(=O)(=O)NC1CCc2c(ccc(=O)n2CC2CC2)C1` (stereo not given) the value was 31.3%.

As to `CC(=O)N(Cc1noc(C)n1)C1CCN(Cc2ccccn2)C1` (stereo not given), the INHIBITION is -39.7%. For `O=C(NCCCN1CCOCC1)c1ccc(-n2ccc3ccccc32)s1` the value was 29.3%; for `O=C(Cc1cccc(F)c1)N1CCCCC1c1ccn2ccnc2n1` (stereo not given), 9.1%. `CCc1nnc2n1CCN(Cc1cccc3c1OCCO3)C2`: the INHIBITION is reported as 50.35%. Turning to `COc1ccc2nc(CNC(=O)c3cc(C(C)C)on3)[nH]c2c1`, the INHIBITION is on record as 27.5%. `CC(SCc1ccc(Br)c2cccnc12)C(N)=O` (stereo not given): the INHIBITION amounted to 21.1%.
